Test results as given in PubChem BioAssay AID1209 (Sanford-Burnham Center for Chemical Genomics, 2008).
Out of some 190,000 compounds screened, about 810 (0.43%) were called active. The list comes from a sample in which actives are over-represented; it also holds similar structures and randomly drawn compounds. Values without a mark were called inactive. Cut-off read from the data, not from the text of the source: active = inhibition above about 50%; inactive = the rest.

These compounds were tested against Mannose-6-phosphate isomerase (Homo sapiens) (UniProt P34949) (assay: MPI enzyme activity inhibition – biochemical, fluorescence intensity, coupled assay, primary screen (AID 1209;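 note: plate controls were DMSO vehicle for no effect and wells lacking substrate for full effect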)). Conditions: purified PMI enzyme, at 20 µM, active compounds read high.
Sequence of Mannose-6-phosphate isomerase (Homo sapiens) (P34949 whole entry, looked up): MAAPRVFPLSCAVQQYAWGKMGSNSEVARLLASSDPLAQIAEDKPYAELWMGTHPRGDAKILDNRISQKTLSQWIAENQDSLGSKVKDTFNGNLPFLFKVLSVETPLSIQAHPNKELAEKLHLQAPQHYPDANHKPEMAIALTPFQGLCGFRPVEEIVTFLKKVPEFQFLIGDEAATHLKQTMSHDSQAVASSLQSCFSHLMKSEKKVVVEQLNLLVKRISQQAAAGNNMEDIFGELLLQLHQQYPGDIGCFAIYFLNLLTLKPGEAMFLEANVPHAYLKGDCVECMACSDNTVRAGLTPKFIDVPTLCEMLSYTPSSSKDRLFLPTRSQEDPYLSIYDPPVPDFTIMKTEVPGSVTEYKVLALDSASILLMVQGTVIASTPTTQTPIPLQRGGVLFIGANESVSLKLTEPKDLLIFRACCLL

Compound	inhibition
Oc1ccc2ccccc2c1C=Nc1ccc(Cl)cn1	56.1% (active)
COCCN=c1scc(-c2cccs2)n1/N=C/c1ccc(O)c(O)c1O	68.4% (active)
COc1cccc(C=Nc2cc(C)cc(C)c2)c1O	-1.7%
CCOC(=O)C1CCCN(c2cc(NCCCO)c([N+](=O)[O-])c3nonc23)C1 (stereo not given)	32.9%
O=C(NC(NC(=O)c1ccccc1)C(=O)c1ccccc1)c1ccccc1	109% (active)
COc1cc2c(cc1O)CC[C@@H]1[C@@H]2CC[C@]2(C)[C@@H](O)CC[C@@H]12	1.7%
CC1CCCC2(C1)NC(=S)N(c1ccccc1)N2 (stereo not given)	-48.4%
Oc1ccc(-c2nc(-c3ccc(O)c(O)c3)cs2)cc1	54.3% (active)
O=C(NCC(c1ccco1)N1CCN(c2ccccc2F)CC1)OCc1ccccc1 (stereo not given)	18%
CCOC(=O)c1nn(-c2ccc(OC)cc2)c(=O)c2c(N)scc12	46.8%
CC(NC(=O)Nc1ccc2c(c1)OCO2)C1CCCO1 (stereo not given)	0.5%
O=c1nc(Nc2ccc(OCc3ccccc3)cc2)sc2ncccc12	3%
CCOC(=O)c1cnc(SCC(=O)NCc2cccs2)nc1N	-5.5%
O=C(O[C@@H]1Cc2c(O)cc(O)cc2O[C@@H]1c1cc(O)c(O)c(O)c1)c1cc(O)c(O)c(O)c1	67.2% (active)
O=C(c1cnc2sccn2c1=O)N(Cc1ccccc1)c1ccccn1	14.3%
CCCSc1nnc2[nH]c(=O)cc(N)n12	-1.4%
O=c1c(C/C=C/c2ccccc2)c(O)ccn1Cc1ccc(Cl)cc1Cl	13.5%
CCC1C(=O)N(C)CCc2ccccc21 (stereo not given)	-5.7%
Clc1ccc(-c2ccc(/C=N/Nc3cc(N4CCOCC4)nc(N4CCOCC4)n3)o2)cc1	47.2%
O=C(Nc1cccc(C(=O)N2CCOCC2)c1)NC1CCCCC1	8.1%
CCOC(=O)c1c(-c2ccncc2)csc1N	23.6%
CCS(=O)(=O)c1ccc2oc(Nc3ccc(C(C)(C)C)cc3)nc2c1	15.9%
Cn1cnnc1SCC(=O)Nc1ccccc1F	-2%
NNC(=O)c1sc2cc(C(F)(F)F)cnc2c1-c1cccnc1	3.5%
CO[C@H]1C=CO[C@@]2(C)Oc3c(C)c(O)c4c(O)c(c5c(nc6cc(C)ccn65)c4c3C2=O)NC(=O)C(C)=CC=C[C@H](C)[C@H](O)[C@@H](C)[C@@H](O)[C@@H](C)[C@H](OC(C)=O)[C@@H]1C	13.9%
Cc1ccc(S(=O)(=O)N/N=C/c2ccc(OS(=O)(=O)c3ccc(C)c([N+](=O)[O-])c3)cc2)cc1	1.6%
O=C(NCCCn1ccnc1)c1cc(-c2ccc(Br)cc2)on1	-3.5%

Compound	inhibition
O=C(COc1cccnc1[N+](=O)[O-])N1CCN(C(=O)c2ccco2)CC1	57.6% (active)
CC1(C)CC(N2CCCC2)=CC(=[N+]2CCCCC2)C1	12.6%
Oc1ccc(/C=N/NC(=S)NCCN2CCOCC2)c(O)c1	-8.8%
Cc1c(N=c2scc(-c3ccccc3)n2C)c(=O)n(-c2ccccc2)n1C	-16.2%
CN(C)Cc1c(O)ccc2c3c(c(=O)oc12)CCCCC3	-0.4%
O=C(O)c1ccc2nc(-c3ccccc3)sc2c1	-10.7%
COCc1cc(CN2CCCC2)c(O)c2ncccc12	41%
CCOC(=O)c1nnc(-c2ccccc2)nc1Oc1ccc(Cl)cc1	2.2%
C=CCn1c(SCC(=O)NC2CCS(=O)(=O)C2)nc2sc(CC)cc2c1=O (stereo not given)	-1.4%
CC(C)(C)c1nn(-c2ccccc2)c2nc(Cl)c(C=O)cc12	-1.5%
Cc1sc(NC(=S)Nc2ccc(F)cc2)c(C(N)=O)c1C	51.8% (active)
Cc1cc(N2CCOCC2)nc2ccc(NC(=S)N3CCCCC3C)cc12 (stereo not given)	52.4% (active)
CC1C(=O)Nc2ccccc2N1C(=O)C1CC1 (stereo not given)	-18%
CC1CCCN(S(=O)(=O)c2ccccc2[N+](=O)[O-])C1 (stereo not given)	9.5%
COc1ccc(C(=O)CCN2CCN(c3ccccc3F)CC2)cc1	16.8%
Nc1nncn1C(=O)CCCN1C(=O)c2ccccc2C1=O	5.4%
CCCCNC(c1ccccc1)c1ccncc1 (stereo not given)	6.1%
COc1ccc(/C=C(\C#N)C(=O)OCC(=O)NC(=O)NCCC(C)C)cc1	-4.9%
Cc1cccc(CN2CCN(CC(=O)NCc3cccs3)C2=O)c1	-8.2%
CCOC(=O)c1c(NC(=O)Cn2cnc([N+](=O)[O-])n2)sc2c1CCCC2	18.4%
CC1(c2ccccc2)NC(=O)N(CC(=O)Nc2cc(S(=O)(=O)N3CCOCC3)ccc2Cl)C1=O (stereo not given)	1.7%
CC(C)c1ccc(C(=O)CSc2ncn[nH]2)cc1	83% (active)
O=C(O)c1ccc(S(=O)(=O)N2CCCCCC2)cc1	2.4%
CCOC(=O)c1sc(/N=C/c2c(O)ccc3ccccc23)cc1C	58.3% (active)
c1ccc(-c2csc(Nc3ncccn3)n2)cc1	-2.2%
Cc1cc([N+](=O)[O-])c(C)cc1-c1ccc(/C=N/NC(=O)c2cccnc2)o1	8.6%
Oc1ccc(COCc2ccccc2)c2cccnc12	46.1%

Compound	inhibition
CCc1nn(C(C)C(=O)N2CCN(Cc3ccccc3)CC2)c(=O)c2cc3occc3n12 (stereo not given)	16.5%
NC(=O)CSc1nnc(C2CC2)n1-c1ccccc1	-7.8%
CCN(CC)S(=O)(=O)c1ccc2c(c1)nc(CCC(=O)Nc1ccc(N3CCOCC3)cc1)n2C	3.7%
Oc1c(Br)cc(C2N=C(c3ccccc3Cl)NO2)cc1Br (stereo not given)	0.3%
CC(=O)Nc1ccc(Nc2cc(N3CCOCC3)c3nonc3c2[N+](=O)[O-])cc1	-2.7%
COC(=O)C(N)Cc1ccc(O)c(O)c1 (stereo not given)	56.9% (active)
Nc1ccc(SCC(=O)Nc2cccc([N+](=O)[O-])c2)cc1	-7.1%
Clc1ccc(C2=CC(c3ccco3)n3ncnc3N2)cc1 (stereo not given)	-12.4%
COc1ccc(C(C(=O)NC2CCCC2)N(Cc2cccs2)C(=O)c2ccn[nH]2)cc1OC (stereo not given)	11.2%
CCOC(=O)c1ccc(NC(=O)CCC2COc3ccccc3O2)cc1 (stereo not given)	14.5%
Cc1ccc(NC(=O)NC(=O)CN2C(=O)NC3(CCCCCCC3)C2=O)c(C)c1	9.5%
O=C(O)C1OC(Oc2c(-c3ccc(O)c(O)c3)oc3cc(O)cc(O)c3c2=O)C(O)C(O)C1O (stereo not given)	23.4%
COc1cc2c(cc1OC)C1=C(C#N)CN(C3CCCCC3)CN1CC2	27.4%
COc1ccc(CCN2CC(C#N)=C3c4cc(OC)c(OC)cc4CCN3C2)cc1OC	18.8%
CC(=O)Nc1ccc(S(=O)(=O)Nc2ccc(C)c([N+](=O)[O-])c2)cc1	114% (active)
COc1cccc(NC(=O)C2CC(=O)N=C(N)S2)c1 (stereo not given)	15.2%
O=C(c1ccc(CS(=O)(=O)c2ccc(Br)cc2)o1)N1CCN(C2CCCCC2)CC1	-9%
COc1cccc(N(CC(=O)N2CCN(C)CC2)S(=O)(=O)c2ccccc2)c1	2.4%
O=C(Nc1cccn(Cc2cccc(F)c2)c1=O)NC1CCCCC1	14.9%
Cc1ccc(C(=O)c2coc3c2C(=O)C(=O)c2ccccc2-3)cc1	72.9% (active)
CCOc1cc(CNc2ncn[nH]2)ccc1OCC(=O)NC(C)(C)C	7%
Cc1cccc(-n2c(Cc3ccccc3)nnc2SCC(=O)N2CCOCC2)c1	-6.7%
CN1CCN(C(=O)c2cc(-c3ccco3)on2)CC1	-0.9%
O=C1NN=C(c2ccccc2)CC1c1ccc(Cl)cc1Cl (stereo not given)	4.2%
COc1ccccc1NS(=O)(=O)c1cc(NC(=O)C2CCCC2)ccc1N1CCOCC1	55.7% (active)
Nc1nnc(-c2ccncc2)s1	13.4%
COc1ccc(/C=C2\N=C(C)N(c3ccc(C(=O)O)cc3)C2=O)cc1OC	-0.2%

Compound	inhibition
O=C(NC(Nc1ncccn1)C(=O)c1ccccc1)c1ccccc1 (stereo not given)	-2%
C=CCn1c(N)c(C(=O)NCC2CCCO2)sc1=S (stereo not given)	-2.2%
Cc1nn(-c2ccccn2)c2c1C(=O)C(Br)CC2 (stereo not given)	72% (active)
COc1ccccc1NC(=O)CCN1CCCCCC1	-1.2%
COc1ccc(-c2csc(NC(=O)c3cc(=O)c4ccccc4o3)n2)cc1OC	-9.2%
Cc1ccc(N=C2CSC(=O)N2)cc1	8.6%
COc1ccc(OC)c(C(C)NC(=O)c2ccco2)c1 (stereo not given)	7%
COc1cc(-c2cc(=O)c3ccccc3o2)ccc1O	5.9%
CCc1cc(C(=O)Cc2cnn(-c3ccccc3)c2)c(O)cc1O	11.4%
COC(=O)C1=C(C)N(Cc2ccco2)C(=O)/C1=C\c1ccc([N+](=O)[O-])cc1	-16.2%
COc1ccc(N2CSC3=C(C#N)C(c4cc(OC)ccc4OC)CC(=O)N3C2)c(OC)c1 (stereo not given)	53.4% (active)
CCN1CCN(S(=O)(=O)Cc2ccccc2)CC1	-0.2%
CC1CCCC2(C1)NC(=S)c1c(sc3c1CCCC3)N2 (stereo not given)	74.4% (active)
CS(=O)(=O)Nc1ccc2[nH]c(=O)[nH]c2c1	3.3%
Cc1ccc(C(=O)CSc2nsc(C)c2C#N)cc1	7.2%
Cc1cc2cc(CN(CC3CCCO3)C(=S)NCc3ccco3)c(=O)[nH]c2cc1C (stereo not given)	9%
CCOC(=O)CC1C(=O)NCCN1C(=O)c1c(F)cccc1F (stereo not given)	50.5% (active)
CCOC(=O)C(C)n1cnc2c(nnn2-c2cccc(Cl)c2)c1=O (stereo not given)	-9.6%
Cc1cc2nn(-c3cccc4ccccc34)nc2cc1NC(=O)c1cccs1	12.3%
O=C(NC1CC1)c1sc2cc([N+](=O)[O-])ccc2c1Cl	1.4%
Cc1ccc(NC2=CC(=O)CC(c3ccccc3)C2)cc1 (stereo not given)	7.6%
CCC(NC(C)C)C(O)c1ccc(O)c2[nH]c(=O)ccc12 (stereo not given)	4.3%
Cc1ccc(C(C(=O)NC2CCCCC2)N2CCC3(CC2)OCCO3)cc1 (stereo not given)	1.6%
O=C(CCc1ccc(S(=O)(=O)N2CCOCC2)cc1)N/N=C/c1cccc(O)c1	11.1%
